Measured values: PubChem BioAssay AID2685 (National Center for Advancing Translational Sciences (NCATS), 2010)
About 2,100 (0.66%) of roughly 320,000 compounds were called active. Roughly 53% stayed inconclusive and do not appear here. Calls come from the whole dose curve; as a rule, active = well fitted inhibition curve with a large enough effect in the signal ratio, with a control signal flat (not every such curve was filed as active); inconclusive = small, poorly fitted or top-dose-only effect, or effect the other way, or a change in a side signal; inactive = flat fitted curve, though single readings scatter; the % refers to the signal ratio. The full list was thinned out, with actives kept by preference.

Assay: qHTS Assay for Lipid Storage Modulators in Drosophila S3 Cells;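 for cell number change: cells counted by Cell Tracker Red CMTPX staining in the red channel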; for lipid storage change, negative = inhibition: % is set by controls: 0 for no effect and ±100 for the full control effect
Conditions: BODIPY lipid droplet fluorescence, 18-24 h, cells fed with added oleic acid; cell number change: measured here: cell count max response; series mostly up to 46.1 µM; lipid storage change, negative = inhibition: at the top concentration
Summary of the method: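 Laser-scanning cytometry quantifies lipid droplet accumulation (500–530 nm total intensity; droplet/cell object ratio) in oleic acid-fed (400 uM added) Drosophila S3 cells treated with a concentration series. 20 uM Triacsin C defined 100% inhibition.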
Potency is the fitted concentration of half-maximal effect.

| Structure (SMILES) | lipid storage change, negative = inhibition | cell number change [%] | Potency | outcome |
| --- | --- | --- | --- | --- |
| Cc1cccc(N2CC(C(=O)Nc3ccccc3N3CCCC3)CC2=O)c1C (stereo unspecified) | 29.9% (inactive) |  |  |  |
| COc1cccc(NC(=O)c2ccn(C)n2)c1 | -6.25% (inactive) | -7.57 |  |  |
| CCOC(=O)c1nn(-c2ccc(Cl)cc2Cl)c(=N)c(C#N)c1C |  | 4.21 | 18.4 µM (active) |  |
| COc1ccc(C(=O)N2CCCCC2)cc1S(=O)(=O)Nc1cccc(C(=O)O)c1 | -7.55% (inactive) | 0.28 |  |  |
| COc1ccc(NC(=O)C(CC(C)C)NC(=O)C2CCCCC2)c(OC)c1 (stereo unspecified) | -6.75% (inactive) | -5.85 |  |  |
| COc1ccccc1-c1nn(-c2ccccc2)cc1C(=O)N1CCN(C(=O)c2ccco2)CC1 | 4.65% (inactive) | 3.39 |  |  |
| N#Cc1cn(Cc2ccccc2)c(=O)[nH]c1=O | -14.4% (inactive) | 17.6 |  |  |
| Fc1ccc(-n2c(CN3CCCCC3)n[nH]c2=S)cc1 |  | -100 | 1.64 µM (active) |  |
| COc1ccc(S(=O)(=O)Nc2ccc(NC(C)=O)cc2)cc1 | 13.9% (inactive) | 29.3 |  |  |
| O=C(c1ccccn1)N(CC1CCCO1)C1(C(=O)NC2CCCCC2)CCCCC1 (stereo unspecified) | 8.55% (inactive) | -0.121 |  |  |
| CN(C)CCCNc1ccc(-c2cc(Nc3cccc(Cl)c3)ncn2)cn1 | 8.12% (inactive) | 7.36 |  |  |
| CC(Sc1nccn1C)C(=O)Nc1ccccc1 (stereo unspecified) |  | -8.41 |  | inactive |
| COc1ccccc1-n1c(C)cc(SC)c(C(C)=O)c1=S |  |  |  | inactive |
| CC(=O)c1ccc(NC(=S)N2CCC(Cc3ccccc3)CC2)cc1 | -2.69% (inactive) | -2.62 |  |  |
| COc1ccc2[nH]cc(CCNS(=O)(=O)c3ccc(C)cc3)c2c1 | -1.15% (inactive) | 2.67 |  |  |
| O=C1CN(S(=O)(=O)c2ccccc2)CCN1S(=O)(=O)c1ccccc1 | -1.23% (inactive) | -1.6 |  |  |
| O=C(COC(=O)c1ccccn1)Nc1cccc(Cl)c1 | -15.1% (inactive) | -4.94 |  |  |
| Cc1ccc(C2CC(C(F)F)n3ncc(C(=O)Nc4c(C)nn(Cc5c(F)cccc5Cl)c4C)c3N2)cc1 (stereo unspecified) | 0.101% (inactive) | 11 |  |  |
| O=C(c1cccc2ccccc12)N1CCCCC1 |  | -5.25 | 8.2 µM (active) |  |
| CCc1ccc(-c2cc(C)no2)cc1S(=O)(=O)N1CC(=O)Nc2ccccc21 |  | -17.1 | 4.11 µM (active) |  |
| CCCCCCSc1ccc(-c2nc3ccc(C)cn3c2NC2CCCCC2)cc1 |  |  | 11.6 µM (active) |  |
| O=C(C1CCC1)N1CCCc2cc(S(=O)(=O)N3CCN(c4ccccc4)CC3)ccc21 |  | -3.36 | 3.26 µM (active) |  |

| Structure (SMILES) | lipid storage change, negative = inhibition | cell number change [%] | Potency | outcome |
| --- | --- | --- | --- | --- |
| CC(=O)N1CCc2c(sc(NC(=O)Cc3ccc(F)cc3)c2C#N)C1 | 3.42% (inactive) | 7.34 |  |  |
| CCCN(C(=O)COC(=O)CCOc1ccccc1)c1c(N)n(Cc2ccccc2)c(=O)[nH]c1=O |  | -10.8 | 14.6 µM (active) |  |
| O=C1CC(=O)N(CCc2ccccc2)C(=O)N1CCc1ccccc1 | 2.21% (inactive) | -9.18 |  |  |
| Cc1cc(-c2ccc(Cl)cc2Cl)c(C#N)c(=O)[nH]1 |  |  |  | inactive |
| O=S(=O)(NCc1ccccn1)C(F)(F)F |  | 15.5 |  | inactive |
| CCc1ccc(/C=C(\C)C(=O)c2c(C)cc(C)[nH]c2=O)cc1 | 3.7% (inactive) | -0.605 |  |  |
| CCOc1ccc(N2C(=O)c3cccnc3C2=O)cc1 | 12.3% (inactive) | -11.4 |  |  |
| S=c1[nH]nc(-c2ccncc2)n1/N=C/c1cccc2ccccc12 | 11.2% (inactive) | 15.5 |  |  |
| CC1(C)Cc2c(cnn2-c2ccc(F)cc2)C(NC(=O)c2ccoc2)C1 (stereo unspecified) | 22% (inactive) | 6.57 |  |  |
| CS(=O)(=O)c1ccc2nc(NC(=O)Nc3cccc(Cl)c3)sc2c1 |  | 10.2 | 16.4 µM (active) |  |
| O=C(Nc1nnc(Cc2ccc(F)cc2)s1)Nc1ccccc1F |  | -6.61 |  | inactive |
| COc1ccccc1OCCNC(=O)c1cc(=O)[nH]c2ccccc12 | 8.99% (inactive) | 13.3 |  |  |
| COCCn1c(SCC(=O)NNC(=O)c2ccccc2)nc2ccccc2c1=O | 1.17% (inactive) | 22 |  |  |
| C/C(=N/Nc1ccccc1[N+](=O)[O-])c1ccc([N+](=O)[O-])cc1 | 7.53% (inactive) | 22.2 |  |  |
| Nc1nc(/C=C/c2cccnc2)nc(-c2ccccc2O)n1 | -12.8% (inactive) | -9.25 |  |  |
| COc1ccc(NC(=O)c2cccc(N3C(=O)C4C5C=CC(C6CC56)C4C3=O)c2)c(OC)c1 (stereo unspecified) |  |  | 5.17 µM (active) |  |
| CCC1C(=O)N=C(SCC(=O)Nc2ccc(S(N)(=O)=O)cc2)NC1=O (stereo unspecified) |  | -37.4 | 6.51 µM (active) |  |
| CCSCCc1nnc(NC(=O)Nc2cccc(C(F)(F)F)c2)s1 |  | -21.6 | 20.6 µM (active) |  |
| Cc1cccc(/C=N/NC(=O)c2cc(Br)ccc2O)n1 | 6.34% (inactive) | 0.985 |  |  |
| CC(C)CC(NC(=O)c1ccccc1)C(=O)OCC(=O)Nc1ccc(Br)cn1 (stereo unspecified) |  |  |  | inactive |
| CCOC(=O)c1c(NC(=O)COC(=O)c2cc(OC)c(OC)cc2[N+](=O)[O-])sc(C)c1CC | 7.82% (inactive) | -0.918 |  |  |
| Cc1cc(C)cc(OCCCCCNCCO)c1 | -0.724% (inactive) | -17.6 |  |  |

| Structure (SMILES) | lipid storage change, negative = inhibition | cell number change [%] | Potency | outcome |
| --- | --- | --- | --- | --- |
| Nc1nc(-c2ccccc2)c(-c2ccccc2)o1 | 7.81% (inactive) | 3.44 |  |  |
| CC(C)(C)NC(=O)CN(C(=O)CCN1CCCc2ccccc21)C(C)(C)C |  |  | 14.6 µM (active) |  |
| O=C(NCc1cccnc1)C1CCCN(Cc2cnn(-c3ccccc3)c2-n2cccc2)C1 (stereo unspecified) | 0.331% (inactive) | -3.38 |  |  |
| CCn1c(=O)c2cc(C(=O)NCC(OC)OC)sc2c2ccccc21 | -0.615% (inactive) | 25.4 |  |  |
| Cc1ccc(S(=O)(=O)C(CCC(=O)N2CCOCC2)S(=O)(=O)c2ccc(C)cc2)cc1 | 11.4% (inactive) | -12.5 |  |  |
| CCN1CCN(CC(O)COCCOc2ccc(Br)cc2)CC1 (stereo unspecified) | -7.14% (inactive) | 4.7 |  |  |
| CCOC(=O)C(C)(C)N(Cc1cccc(C)c1)S(=O)(=O)c1ccc(Cl)c([N+](=O)[O-])c1 |  | -21.7 | 16.4 µM (active) |  |
| NC(=O)CSc1cn(CCNC(=O)c2cccs2)c2ccccc12 |  | 22.5 |  | inactive |
| CCC(C(=O)NC(C)(C)C)N(Cc1ccccc1Cl)C(=O)c1snc(C(N)=O)c1N (stereo unspecified) |  | -22.3 |  | inactive |
| CC(=O)Nc1ncc(Cc2cccc(Cl)c2Cl)s1 |  |  |  | inactive |
| CCCn1c(SCC(=O)Nc2ccc(NC(C)=O)cc2)nc2c1c(=O)n(C)c(=O)n2C |  | 7.69 |  | inactive |
| O=C(Nc1ccc(F)cc1)N1CCOCC1 |  | -6.86 | 20.6 µM (active) |  |
| COc1ccc(/C=N/NC(=O)c2nc(-c3ccccc3)cc(-c3ccccc3)n2)cc1 |  | -21.2 |  | inactive |
| CCN1CCCC1CNS(=O)(=O)c1c(C)cc(C)cc1C (stereo unspecified) | 17% (inactive) | -11.3 |  |  |
| COc1ccc(S(=O)(=O)NCC2CCCN(C(=O)C=C(C)C)C2)cc1 (stereo unspecified) | 0.395% (inactive) | -5.61 |  |  |
| CCCCSc1nnc([C@@H]2CCCN2C(=O)OC(C)(C)C)o1 | 11.2% (inactive) | -21.2 |  |  |
| O=S(=O)(NCC(c1cccs1)N1CCc2ccccc2C1)c1ccccc1 (stereo unspecified) | -15.3% [at 0.0737 µM] (inactive) | 2.02 |  |  |
| CC(C)n1c(N2CCN(C(=O)NCc3ccccc3)CC2)nc2ccccc21 | 4.69% (inactive) | -4.04 |  |  |
| CCS(=O)(=O)Nc1ccc(C2=NN(S(=O)(=O)c3ccc(F)cc3)C(c3ccco3)C2)cc1 (stereo unspecified) | -3.66% (inactive) | 4.44 |  |  |
| CCOC(=O)c1sc(N(Cc2ccccc2)C(=O)COC(=O)c2cnccn2)nc1C |  |  |  | inactive |
| CC1(C)c2[nH]c3ccccc3c2C[C@H]2C(=O)N(CCCO)CC(=O)N21 | -9.62% (inactive) | 7.32 |  |  |
